Bioassay records: PubChem, National Center for Advancing Translational Sciences (NCATS)
CtBP-E1A blk – CtBP/E1A binding inhibition; AlphaScreen GST-E1A/His-CtBP binding, 1536-well; active compounds read low; activity change, % (no concentration beside the values); hit rate 0.49% among 340,000; AID 651724; in the data active = activity change below about -65%; inconclusive = mostly about -30% to -63%; also: % is scaled to controls: 0 for no effect and ±100 for the full control effect
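GST-E1A and His-tagged CtBP (125 nM each as 5X stock) were preincubated with pin-transferred compound for 2 h at 37 °C in the dark, then glutathione donor and nickel acceptor beads were added for 1 h before AlphaScreen reading.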
HP1b chromo inh – HP1-beta chromodomain-methylated histone interaction inhibition. P83916. AlphaScreen HP1-beta / biotin-H3K9me3 peptide binding. Potency, µM (doses to about 114 µM), inactives show at the top dose activity change, negative = inhibition, most hits filed as inhibitors. hit rate 0.56% among 390,000. AID 540317; also: potency is read from the fitted curve at half-maximal effect; nearly all actives have a fitted effect of over 70% in size
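HP1-beta protein (50 nM final) preincubated 30 min at room temperature with biotinylated H3(1-18)K9me3 peptide (50 nM) in PBS pH 7.4, 0.01% Tween-20, then compound added for 30 min. AlphaScreen streptavidin donor/nickel chelate acceptor beads (10 ug/mL final), 30 min dark, luminescence read.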
JMJD2A Tudor – blocks the human JMJD2A Tudor domain; O75164; AlphaScreen JMJD2A-Tudor / H3K4me3 peptide binding; Potency, µM (series often up to 114 µM), without a hit: at the top dose activity change, negative = inhibition, usual class: inhibitors; hit rate 4.4% among 390,000; AID 504339; also: potency is read from the fitted curve at half-maximal effect; % is scaled to controls: 0 for no effect and ±100 for the full control effect; nearly all actives have a fitted effect of over 50% in size
G9a inh – blocks human histone lysine methyltransferase G9a; Q96KQ7; G9a H3K9 monomethylation, AlphaScreen, 2 h; Potency, µM (doses to about 102 µM), without a hit: top-dose activity, negative = inhibition, hits mostly inhibitors; hit rate 8.8% among 350,000; AID 504332; also: potency is read from the fitted curve at half-maximal effect; % is scaled to controls: 0 for no effect and ±100 for the full control effect; nearly all actives have a fitted effect of over 75% in size
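Compounds were preincubated with 20 nM G9a for 15 min, after which biotinylated H3K9 peptide (500 nM) and SAM (20 uM) started a 2 h room-temperature reaction. Monomethylated product was quantified by antibody-based AlphaScreen chemiluminescence.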
BAZ2B block – blocks human BAZ2B | hit rate 4.4% among 360,000 | AID 504333 | AlphaScreen BAZ2B-H3K14Ac peptide displacement | Q9UIF8 | Potency, µM (doses to about 114 µM), without a hit: top-dose activity change, negative = inhibition, hits mostly inhibitors; also: potency is read from the fitted curve at half-maximal effect; % is scaled to controls: 0 for no effect and ±100 for the full control effect; nearly all actives have a fitted effect of over 60% in size
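Inhibition is scored as reduced AlphaScreen emission. The BAZ2B/b-H3(5-23)K14Ac complex (50 nM each) in PBS pH 7.4, 0.01% Tween-20 meets compound (up to 110 uM) for 30 min at RT before bead addition.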
Six1-Eya2 inh – blocks human Six1 binding to Eya2. Q15475+O00167. AID 651725. activity change, % (no concentration beside the values). hit rate 0.56% among 360,000. AlphaScreen GST-Six1/His-Eya2 binding, biochemical; active compounds read low; in the data active = activity change below about -65%; inconclusive = mostly about -30% to -63%; also: % is scaled to controls: 0 for no effect and ±100 for the full control effect
Target sequence (O00167 whole entry, looked up): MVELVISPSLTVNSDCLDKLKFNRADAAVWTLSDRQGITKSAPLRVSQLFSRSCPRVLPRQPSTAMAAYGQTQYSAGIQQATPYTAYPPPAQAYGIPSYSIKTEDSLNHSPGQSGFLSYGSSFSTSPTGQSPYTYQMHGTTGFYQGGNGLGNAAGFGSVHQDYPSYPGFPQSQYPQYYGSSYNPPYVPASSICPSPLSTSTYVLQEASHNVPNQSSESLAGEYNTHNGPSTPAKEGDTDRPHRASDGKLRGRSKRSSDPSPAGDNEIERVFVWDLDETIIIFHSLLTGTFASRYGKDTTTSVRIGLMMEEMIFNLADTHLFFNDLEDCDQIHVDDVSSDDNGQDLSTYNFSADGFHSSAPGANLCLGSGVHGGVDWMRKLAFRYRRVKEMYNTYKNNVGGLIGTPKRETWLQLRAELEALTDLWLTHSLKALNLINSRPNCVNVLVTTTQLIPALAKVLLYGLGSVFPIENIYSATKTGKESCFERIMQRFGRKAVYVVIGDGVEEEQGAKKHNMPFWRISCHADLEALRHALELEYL
Target sequence (Q15475 whole entry, looked up): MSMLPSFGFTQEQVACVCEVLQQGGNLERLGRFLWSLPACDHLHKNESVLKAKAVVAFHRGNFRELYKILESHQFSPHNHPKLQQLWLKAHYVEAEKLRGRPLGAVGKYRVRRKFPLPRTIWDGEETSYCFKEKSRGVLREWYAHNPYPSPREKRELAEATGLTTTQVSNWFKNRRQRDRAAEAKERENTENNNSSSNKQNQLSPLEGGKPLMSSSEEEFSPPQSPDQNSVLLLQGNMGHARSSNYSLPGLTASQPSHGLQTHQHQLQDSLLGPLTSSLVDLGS
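Six1/Eya2 binding was read as AlphaScreen signal after compounds were pinned into GST-Six1 plus His-tagged Eya2 (5X stock 250/500 nM) in pH 8.0 Tris/NaCl/TCEP buffer, beads added, then incubated 1 h, 37 C, dark.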
* hit, by the source's call; i = inactive; u = inconclusive; x = no result given; [ ] = remark or other dose. The list is not random: actives were taken first. Their share in the collection is about 10%. Unless noted, calls follow the shape of the dose curve; as a rule, active = well fitted inhibition curve with a large enough effect; inconclusive = small, poorly fitted or top-dose-only effect; inactive = no such curve, though single readings can be large or run the other way.

SMILES | CtBP-E1A blk | HP1b chromo inh | JMJD2A Tudor | G9a inh | BAZ2B block | Six1-Eya2 inh
O=C(c1ccc2c(c1)OCO2)c1cn(Cc2ccc(F)cc2)c2ccccc2c1=O | x | 13.1% | -22.6% | -27.7%[59 µM] | -25.3% | x
CCC(=O)NC1=C(Nc2ccc(N)cc2)C(=O)c2ccccc2C1=O | u | u | -22.7% | 50.1µM* | u | u
CCOc1ccc(Nc2cc(C)nc3nc(C)nn23)cc1 | -7.9 | 4.0% | -12.0% | 89.1µM* | -0.4% | -2.0
O=C(N=C1c2ccccc2CN1c1ccc(F)cc1)c1ccc(Cl)nc1 | 0.7 | 23.3% | -11.6% | 22.4µM* | 4.1% | -3.5
CN(C)c1ccc(C(=S)N2CCN(Cc3ccccc3)CC2)cc1 | x | u | 56.2µM* | 8.91µM* | 35.5µM* | u
Cc1ccc(CNC(=O)CCC2CCCN(Cc3cccc4cccnc34)C2)o1 (stereo not drawn) | -9.2 | 2.5% | -32.4% | 39.8µM* | u | -6.8
COc1ccc(C2CC(c3ccccc3C)n3nc(N)nc3N2)cc1 (stereo not drawn) | -2.6 | -12.5% | -33.8% | u | u | 5.7
CCc1c(C)sc(NC(=O)c2cc(C3CC3)on2)c1C#N | -11.7 | -1.4% | 0.0% | 44.7µM* | 10.1% | 1.2
Fc1ccc(C2CC(c3ccc(F)cc3)n3ncnc3N2)cc1 (stereo not drawn) | 0.3 | 16.9% | -26.7% | -20.1% | -31.7% | 0.3
Cc1cccc(N2CCN(CCCNC(=O)c3sc4ncccc4c3-n3cccc3)CC2C)c1 (stereo not drawn) | x | -0.2%[57 µM] | u | u | u | x
COc1ccc(S(=O)(=O)Nc2cccc3ccc(O)cc23)cc1 | 4.8 | 4.5% | -13.2% | x | x | 0.2
COc1cccc(CNc2ccc3[nH]c(=O)[nH]c3c2)c1OCc1ccccc1 | -4.0 | u | 39.8µM* | x | 44.7µM* | -29.5
O=[N+]([O-])c1cccc(C([O-])=C(C(=S)Nc2cccc3ccccc23)[n+]2ccccc2)c1 | -25.2 | u | u | x | x | -23.1
Cc1cccc(-n2ncc3c(Nc4ccc(Oc5ccc(Cl)cc5)cc4)ncnc32)c1 | x | 37.0% | -10.3% | 1.0%[59 µM] | 1.6% | x
COc1ccc(/C=C/C(=O)Nc2ccc(OC)nc2)cc1 | 0.0 | 43.1% | -8.4% | 20.8% | -8.0% | 13.6
CCCCCCCCCCCC(=O)NC(Cc1ccc(OC)c([N+](=O)[O-])c1)C(=O)O (stereo not drawn) | 6.3 | 9.3% | -23.1% | 28.2µM* | -26.3% | -5.2
CCSc1ccccc1C(=O)NCc1ccc(S(N)(=O)=O)cc1 | 8.7 | 11.6% | -19.4% | u | 1.6% | 3.3
CCCCn1c(N)c(N(CCOC)C(=O)C2CCN(S(=O)(=O)c3ccc(C)c(C)c3)CC2)c(=O)[nH]c1=O | -0.5 | 35.3% | -17.9% | 50.1µM* | -4.5% | 7.7
CN(Cc1cc(=O)n2ccsc2n1)Cc1nc2ccccc2c(=O)[nH]1 | -29.0 | 39.8% | -15.4% | u | x | -28.5
Nc1n[nH]c2cc(=O)n(-c3ccc(Cl)cc3)nc12 | x | 44.3% | -9.2% | 44.7µM* | -9.7% | u
CC1(C)CNC(=O)c2sc(NC(=O)CN3CCOCC3)nc2C1 | 3.0 | 44.6% | 20µM* | -12.6%[59 µM] | 2.6% | -0.7
O=C(Nc1nnc(-c2ccco2)o1)C1CCCCC1 | -9.2 | 33.9% | 89.1µM* | u | u | -13.9
O=C(O)c1cc(NN=Nc2ccc(Br)cc2)cc([N+](=O)[O-])c1 | -4.9 | -2.4% | u | 31.6µM* | -10.5% | -1.3
Cc1ccc(-c2noc(CN(C3CCCCC3)S(=O)(=O)c3ccc(F)cc3)n2)cc1 | x | 43.0% | 10.1% | 25.9%[59 µM] | 13.9% | x
CC(=O)Nc1cccc(O)c1 | 9.0 | 66.2% | -9.7% | -2.5%[0.501 µM] | 6.8% | 0.0
Cc1cccc(NC(=O)COC(=O)c2cccc3c2C(=O)c2ccccc2C3=O)c1C | -5.6 | u | u | 16.1%[59 µM] | u | -65.1*
O=C(N/N=C/c1ccc(F)cc1)c1cc(-c2ccccn2)nc2ccccc12 | 6.2 | 43.6% | -11.7% | -0.6% | 1.4% | -1.9
CC(Oc1ccc(F)cc1)C(=O)Nc1cccc(-c2nn[nH]n2)c1 (stereo not drawn) | -6.0 | -0.4% | -22.7% | 25.1µM* | -17.1% | -7.0
COc1ccc(S(=O)(=O)N2CCN(Cc3ccccc3[N+](=O)[O-])CC2)cc1 | -10.0 | u | 3.16µM* | x | x | u
